Assay outcomes as filed in PubChem.
An excerpt weighted towards active compounds, which were near 4.7% of everything screened.
tim23-1 inh: growth inhibitors of tim23-1 mutant yeast; hit rate 1.3% among 330,000; S. cerevisiae tim23-1 growth, BacTiter-Glo luminescence, 24 h; inhibition, % at 20 µM;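 active = growth inhibition of the mutant yeast at or above 50%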;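 note: temperature-sensitive mutant grown at 25 °C; plate controls were DMSO-treated mutant yeast for no effect and medium wells lacking yeast for full effect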
TIM10 inh: inhibits growth of TIM10 yeast strain. inhibition, % at 10 µM. S. cerevisiae TIM10 strain growth, BacTiter-Glo luminescence, 24 h. hit rate 1.4% among 330,000. AID 463195;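 active = inhibition of 40% or more at the single tested concentration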;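 note: wild-type TIM10 isogenic control strain grown at permissive 25 °C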
PfHsp90 set2: inhibits growth of yeast expressing Plasmodium falciparum Hsp90 | S. cerevisiae expressing PfHsp90, BacTiter-Glo ATP, 48 h; yeast lacking PDR1 and PDR3 efflux regulators | inhibition, % at 9.4 µM | hit rate 0.32% among 310,000 | AID 504621;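 active = every replicate shows inhibition above about 80%, whatever the replicate mean, limit read from the data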;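 note: 0% = DMSO neutral controls and 100% = 20 µM radicicol positive controls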
tim10-1 inh: tim10-1 yeast growth inhibition | hit rate 2.2% among 330,000 | S. cerevisiae tim10-1 ts strain growth, BacTiter-Glo, 24 h | inhibition, % at 20 µM;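 active = inhibition of at least 40%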;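 note: mutant grown at 25 °C; 0% = DMSO wells with yeast and 100% = wells holding no yeast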
ATG4B inhibitor: ATG4B (human) cysteine protease inhibition; ATG4B cleavage of LC3-PLA2, NBD-HPC fluorescence, 1 h; inhibition, % at 8.33 µM; Q9Y4P1; hit rate 0.51% among 340,000; AID 504462; in the data active = inhibition above about 40%
Target sequence (Q9Y4P1 whole entry, looked up): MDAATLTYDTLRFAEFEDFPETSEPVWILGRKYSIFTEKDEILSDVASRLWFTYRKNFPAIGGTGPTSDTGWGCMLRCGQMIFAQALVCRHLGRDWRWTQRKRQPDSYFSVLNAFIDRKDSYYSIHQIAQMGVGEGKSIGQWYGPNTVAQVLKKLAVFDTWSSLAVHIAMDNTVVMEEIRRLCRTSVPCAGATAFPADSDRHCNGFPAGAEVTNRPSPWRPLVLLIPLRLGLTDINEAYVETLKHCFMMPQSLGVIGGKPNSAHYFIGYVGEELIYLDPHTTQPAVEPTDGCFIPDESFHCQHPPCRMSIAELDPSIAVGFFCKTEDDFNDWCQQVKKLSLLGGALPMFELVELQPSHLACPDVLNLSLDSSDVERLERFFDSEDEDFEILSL
SKKanGAS inh: blocks kanamycin growth of S. pyogenes SKKanGAS strain; BacTiter-Glo, 6 h; inhibition, % at 7.5 µM; hit rate 1.3% among 300,000;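 active = mean replicate score, as percent of positive control median, at least 50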;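 note: strain carries kanamycin resistance gene driven by streptokinase promoter and grows in 40 µg/ml kanamycin; loss of luminescence reflects streptokinase promoter inhibition or plain growth inhibition; 0% = median of DMSO wells and 100% = positive control at its reference dose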
TIM10 conf: confirmation of TIM10 yeast growth inhibitors; shares compounds with TIM10 inh; S. cerevisiae tim10 strain growth, BacTiter-Glo luminescence, 24 h; inhibition, % at 10 µM; hit rate 63% among 4,600; AID 463215;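 active = inhibition of yeast growth at or above a set limit in either of two replicates at 10 µM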;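 note: this counterscreen used the strain with wild-type TIM10; 0% = yeast with DMSO and 100% = medium wells lacking yeast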
Starred values were filed as active, the others as inactive.

O=C(Nc1ccc(Cl)c(Cl)c1)Nc1ccccc1NS(=O)(=O)c1cccs1 was read as tim23-1 inh -142.4, TIM10 inh 46.9*, PfHsp90 set2 5.3, tim10-1 inh 19.5, ATG4B inhibitor -5.5, SKKanGAS inh 24.5 and TIM10 conf 25.4.
For CCCCC(=O)NC(=S)Nc1ccccc1N1CCCCC1 the results were tim23-1 inh 44.4, TIM10 inh 44.5*, PfHsp90 set2 -30.1, tim10-1 inh 37.1, ATG4B inhibitor 7.5, SKKanGAS inh 3.5 and TIM10 conf -33.2.
Screening Oc1sc(C=Nc2ccccc2)c2ccccc12 returned tim23-1 inh 25.1, TIM10 inh 37.4, PfHsp90 set2 8.8, tim10-1 inh 25.8, ATG4B inhibitor -14.2 and SKKanGAS inh 3.1.
Screening O=C(NNC(=O)C12CC3CC(CC(C3)C1)C2)c1ccccc1O returned tim23-1 inh 40.5, TIM10 inh 18.7, PfHsp90 set2 3.3, tim10-1 inh -2.9 and ATG4B inhibitor -3.2.
`O=C(N/N=C/c1sc(=O)n(-c2ccccc2)c1Cl)c1ccccc1` gave tim23-1 inh 48.4, TIM10 inh 42.0*, PfHsp90 set2 10.4, tim10-1 inh 30.9, ATG4B inhibitor 6.4, SKKanGAS inh 10.5 and TIM10 conf 21.8.
For Nc1ccc(-c2nc3ncccc3o2)c(Cl)c1 the results were tim23-1 inh 42.1, TIM10 inh 41.6*, PfHsp90 set2 1.6, tim10-1 inh -3.1, ATG4B inhibitor -3.1, SKKanGAS inh -10.5 and TIM10 conf 23.2.
For CCn1cc(CNC(=O)CCc2ccc(OC)cc2)cn1 the results were tim23-1 inh -1.6, TIM10 inh 0.1, PfHsp90 set2 -5.3, tim10-1 inh 0.1, ATG4B inhibitor 0.1 and SKKanGAS inh 0.3.
O=C(NC1CCCCCCC1)NC1CCCCC1 was read as tim23-1 inh 32.8, TIM10 inh 49.6*, PfHsp90 set2 7.7, tim10-1 inh 29.6, ATG4B inhibitor -3.3, SKKanGAS inh 6.0 and TIM10 conf 23.5.
Screening O=C(Nc1ccc(Cc2ccncc2)cc1)c1ccc(Br)o1 returned tim23-1 inh 34.2, TIM10 inh 44.4*, PfHsp90 set2 -5.5, tim10-1 inh 6.4, ATG4B inhibitor 6.3, SKKanGAS inh -10.1 and TIM10 conf 35.7*.
For Fc1ccccc1C1c2cccn2CCN1C(=S)Nc1cccc(Br)c1 (stereo unspecified) the results were tim23-1 inh 27.3, TIM10 inh 24.0, PfHsp90 set2 1.3, tim10-1 inh 25.0, ATG4B inhibitor -3.1 and SKKanGAS inh 20.0.
For O=C(Nc1ccc(N2CCN(C(=O)c3ccc(Cl)cc3)CC2)cc1)c1ccc(Br)o1 the results were tim23-1 inh 12.4, TIM10 inh -0.4, PfHsp90 set2 17.2, tim10-1 inh 33.8, ATG4B inhibitor 2.4 and SKKanGAS inh -1.3.
Screening CC(=O)c1cc(NC(=O)c2ccccc2)c(=O)oc1C returned tim23-1 inh 21.9, TIM10 inh 17.6, PfHsp90 set2 20.4, tim10-1 inh 15.0, ATG4B inhibitor -0.6 and SKKanGAS inh 6.0.
`CC1CC(C)CN(Cc2nc(N)nc(Nc3ccccc3)n2)C1` (stereo unspecified) gave tim23-1 inh -0.4, TIM10 inh -17.0, PfHsp90 set2 10.4, tim10-1 inh -15.6, ATG4B inhibitor -11.0 and SKKanGAS inh 7.4.
For Cc1ccccc1NC(=O)COC(=O)CCc1c[nH]c2ccccc12 the results were tim23-1 inh 22.7, TIM10 inh 4.5, PfHsp90 set2 -5.8, tim10-1 inh 11.0 and ATG4B inhibitor -6.5.
For Cc1cc(C)nc(OC(C(=O)O)C(OCc2ccccc2)(c2ccccc2)c2ccccc2)n1 (stereo unspecified) the results were tim23-1 inh -0.6, TIM10 inh 97.4*, PfHsp90 set2 5.6, tim10-1 inh -1.4, ATG4B inhibitor 1.6, SKKanGAS inh 3.7 and TIM10 conf 5.7.
Screening Cc1ccc2nc(CSc3nc(C)ccc3C#N)[nH]c2c1 returned tim23-1 inh 34.7, TIM10 inh 60.7*, PfHsp90 set2 4.8, tim10-1 inh 38.2, ATG4B inhibitor -19.6, SKKanGAS inh -0.4 and TIM10 conf 48.1*.
`CCC1Nc2ncnc(N3CCOCC3)c2N(Cc2ccc(C)cc2)C1=O` (stereo unspecified) gave PfHsp90 set2 -17.2, ATG4B inhibitor -1.6 and SKKanGAS inh -0.4.
For O=C(CCNS(=O)(=O)c1ccc(Br)s1)NCc1ccc2c(c1)OCO2 the results were tim23-1 inh 11.2, TIM10 inh 7.9, PfHsp90 set2 7.7, tim10-1 inh 4.5, ATG4B inhibitor -9.8 and SKKanGAS inh -19.9.
For COc1cc2c(cc1OC)CN(C(=O)c1ccc([N+](=O)[O-])o1)CC2 the results were tim23-1 inh 30.7, TIM10 inh 68.4*, PfHsp90 set2 27.0, tim10-1 inh 35.0, ATG4B inhibitor -11.9, SKKanGAS inh 5.9 and TIM10 conf 75.0*.
CC(C)C[C@H](NC(=O)c1[nH]cnc1C(=O)N[C@@H](Cc1ccccc1)C(=O)OC(C)(C)C)C(=O)OCc1ccccc1 was read as tim23-1 inh 27.3, TIM10 inh 10.8, PfHsp90 set2 -12.6, tim10-1 inh 11.9, ATG4B inhibitor -9.4 and SKKanGAS inh 24.7.
CN(Cc1ccccc1)C(=O)CCS(=O)(=O)c1ccc2c(c1)n(C)c(=O)c(=O)n2C was read as tim23-1 inh 6.8, TIM10 inh 40.4*, PfHsp90 set2 -5.7, tim10-1 inh 14.3, ATG4B inhibitor -6.7, SKKanGAS inh -4.0 and TIM10 conf -9.8.
CN(C)CCCN(C(=O)c1ccc(S(=O)(=O)N(C)Cc2ccccc2)cc1)c1nc2cc3c(cc2s1)OCO3 was read as tim23-1 inh 18.4, TIM10 inh 19.2, PfHsp90 set2 -29.8, tim10-1 inh 37.0, ATG4B inhibitor 23.0 and SKKanGAS inh 5.2.
Cc1ccc(SCc2noc(C(=O)NCC3CCCO3)c2C(=O)O)cc1C (stereo unspecified) was read as tim23-1 inh 2.2, TIM10 inh -8.1, PfHsp90 set2 5.4, tim10-1 inh 3.2, ATG4B inhibitor 0.3 and SKKanGAS inh 10.6.
Screening O=c1c2cc(F)ccc2sn1-c1ccc(F)cc1 returned tim23-1 inh 37.3, TIM10 inh 46.6*, PfHsp90 set2 19.5, tim10-1 inh 19.9, ATG4B inhibitor -3.0 and TIM10 conf 56.8*.
For Nc1c(C(=O)Nc2ccc(F)cc2)sc2nc(-c3ccco3)ccc12 the results were tim23-1 inh 46.0, TIM10 inh 48.6*, PfHsp90 set2 1.0, tim10-1 inh 30.9, ATG4B inhibitor 2.9, SKKanGAS inh 37.7 and TIM10 conf 48.3*.
`COCCNC(=O)/C(C#N)=C/C=C/c1ccccc1` gave tim23-1 inh 20.5, TIM10 inh 3.1, PfHsp90 set2 39.8, tim10-1 inh 22.6, ATG4B inhibitor -6.8 and SKKanGAS inh 2.6.
